In ChEMBL document CHEMBL3433997, “St. Jude Leishmania screening dataset” (2016):
“And” between values parts separate entries of the source, which are not always exact repeats. Equal values may be shown once.

Legend:
Assay type in all cases: functional
[1] = molecular target: Solute carrier family 2, facilitated glucose transporter member 1 (Homo sapiens) (UniProt P11166); test: ST_JUDE_LEISH: Cytotoxicity at 2uM final concentration against transgenic Leishmania Mexicana promastigotes LmGLUT1 that are glucose transport deficient and complemented with the human glucose transporter GLUT1. Activity is measured by DNA content using SYBR green in vitro
Solute carrier family 2, facilitated glucose transporter member 1 (Homo sapiens), sequence (P11166 whole entry): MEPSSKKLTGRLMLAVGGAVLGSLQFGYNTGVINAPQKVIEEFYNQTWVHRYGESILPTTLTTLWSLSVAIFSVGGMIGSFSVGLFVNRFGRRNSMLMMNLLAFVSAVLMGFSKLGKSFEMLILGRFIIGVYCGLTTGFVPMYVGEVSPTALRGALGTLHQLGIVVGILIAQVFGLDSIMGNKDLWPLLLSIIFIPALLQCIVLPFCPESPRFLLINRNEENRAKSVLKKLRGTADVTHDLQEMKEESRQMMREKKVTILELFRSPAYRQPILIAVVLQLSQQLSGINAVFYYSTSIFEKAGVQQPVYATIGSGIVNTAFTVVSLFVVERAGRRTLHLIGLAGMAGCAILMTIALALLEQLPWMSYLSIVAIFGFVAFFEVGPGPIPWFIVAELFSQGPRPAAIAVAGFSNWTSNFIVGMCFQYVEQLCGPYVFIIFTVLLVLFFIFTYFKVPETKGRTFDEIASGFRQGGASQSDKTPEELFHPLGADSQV

[2] = molecular target: Hexose transporter 1 (Plasmodium falciparum) (UniProt O97467); test: ST_JUDE_LEISH: Cytotoxicity at 2uM final concentration against transgenic Leishmania Mexicana promastigotes LmPfHT that are glucose transport deficient and complemented with the Plasmodium falciparum hexose transporter. Activity is measured by DNA content using SYBR green in vitro
[3] = molecular target: Glucose transporter (Leishmania mexicana) (UniProt O61059); test: ST_JUDE_LEISH: Cytotoxicity at 2uM final concentration against transgenic Leishmania Mexicana promastigotes LmGT2 that are glucose transport deficient and complemented with the L. Mexicana glucose transporter 2. Activity is measured by DNA content using SYBR green in vitro

Compound	inhibition [1]	inhibition [2]	inhibition [3]
C=CC12CCN(CC1)C(C(O)c1ccnc3ccc(OC)cc13)C2 (stereo unspecified)	0.26%	0.03%	-0.85%
COc1ccc(OC)c(C(O)C(C)NCc2cc(Cl)ccc2O)c1 (stereo unspecified)	0.78%	1.14%	1.94%
S=C(NCC1CCCCC1)NC1CCC(CN2CCC(c3c[nH]c4ccccc34)CC2)CC1 (stereo unspecified)	1.87%	3.66%	0.26%
Cc1ccc(CC(C)NCC(O)c2cccc(C(F)(F)F)c2)cc1 (stereo unspecified)	1.64% and 2.89%	4.33% and 0.46%	1.68% and 0.49%
COc1ccc(CN2CCN(CCOC(c3ccccc3)c3ccc(Cl)cc3)CC2)c(O)c1 (stereo unspecified)	9.85%	10.7%	6.46%
CN(CC(=O)N1CCN(S(=O)(=O)c2cccc(Cl)c2)CC1CN1CCCC1)c1ccc(Cl)c(Cl)c1 (stereo unspecified)	0.54%	1.78%	2.07%
CC(Cc1ccc(OCCCCOc2ccccc2)cc1)NCCC1CCCN1C (stereo unspecified)	103%	97.7%	103%
Cc1ccc(/C=C/C(=O)NC2CCC(CN3CCC(c4c[nH]c5ccccc45)CC3)CC2)cc1 (stereo unspecified)	0.19% and 4.55%	1.12% and 3.15%	2.44% and 0.47%
O=C(/C=C/c1c(Cl)cccc1Cl)NC1CCC(CN2CCC(c3c[nH]c4ccccc34)CC2)CC1 (stereo unspecified)	5.03% and 4.85%	12.9% and 2.55%	6.66% and 4.94%
O=C1Nc2cccc3c2C1(CCCCN1CC=C(c2c[nH]c4ncccc24)CC1)CCC3 (stereo unspecified)	5.83%	4.08%	3.96%
CC[C@H]1CN2CC[C@@H]1C[C@H]2[C@H](O)c1cc(-c2ccc(F)cc2)nc2ccc(O)cc12	-0.76%	0.53%	-0.19%
COc1cc2nc(N(C)C3CCN(Cc4ccccc4)CC3)nc(N)c2cc1OC	69.8%	46.7%	25%
